Structures are written as SMILES. Hit rate of the full screen: of about 310,000 compounds, about 2,200 (0.71%) showed an effect of 50% or more. The effect is printed as a negative number. This is one part of a sample in which strong results are shown more often than they occur.

The target of this experiment is human ether-à-go-go-related gene (hERG) potassium channel (human, UniProt Q12809). Nature of the experiment: primary screen, population patch clamp on CHO cells stably expressing hERG; higher = less effect of the substance.
Sequence of human ether-à-go-go-related gene (hERG) potassium channel (Q12809 whole entry, looked up): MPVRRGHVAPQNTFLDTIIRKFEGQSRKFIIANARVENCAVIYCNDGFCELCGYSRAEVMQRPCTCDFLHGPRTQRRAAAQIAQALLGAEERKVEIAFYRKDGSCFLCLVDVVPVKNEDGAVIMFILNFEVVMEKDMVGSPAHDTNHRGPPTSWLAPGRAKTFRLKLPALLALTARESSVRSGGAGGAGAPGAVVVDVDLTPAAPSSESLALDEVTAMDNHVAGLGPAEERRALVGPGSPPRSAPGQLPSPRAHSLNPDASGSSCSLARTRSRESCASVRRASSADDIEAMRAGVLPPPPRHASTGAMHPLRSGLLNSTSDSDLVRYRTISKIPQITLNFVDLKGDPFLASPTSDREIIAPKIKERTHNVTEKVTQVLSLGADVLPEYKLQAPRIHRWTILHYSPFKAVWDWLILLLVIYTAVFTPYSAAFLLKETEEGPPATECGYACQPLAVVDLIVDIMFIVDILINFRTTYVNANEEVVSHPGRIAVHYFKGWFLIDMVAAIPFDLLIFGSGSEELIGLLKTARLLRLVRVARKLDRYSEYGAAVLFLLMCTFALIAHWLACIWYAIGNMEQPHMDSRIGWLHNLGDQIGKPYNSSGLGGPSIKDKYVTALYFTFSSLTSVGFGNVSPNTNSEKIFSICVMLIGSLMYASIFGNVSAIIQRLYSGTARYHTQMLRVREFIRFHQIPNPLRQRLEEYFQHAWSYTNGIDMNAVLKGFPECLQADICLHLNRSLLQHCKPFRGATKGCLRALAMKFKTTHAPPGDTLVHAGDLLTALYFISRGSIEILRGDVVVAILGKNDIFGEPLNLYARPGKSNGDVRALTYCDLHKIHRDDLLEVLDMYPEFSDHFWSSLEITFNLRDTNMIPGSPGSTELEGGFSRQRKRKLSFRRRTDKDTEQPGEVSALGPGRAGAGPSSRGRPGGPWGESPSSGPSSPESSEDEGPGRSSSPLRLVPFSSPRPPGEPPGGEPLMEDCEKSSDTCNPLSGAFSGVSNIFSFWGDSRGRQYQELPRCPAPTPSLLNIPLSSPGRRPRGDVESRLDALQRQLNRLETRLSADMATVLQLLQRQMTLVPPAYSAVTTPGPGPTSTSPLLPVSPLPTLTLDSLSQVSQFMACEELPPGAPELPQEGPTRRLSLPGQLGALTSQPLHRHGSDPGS
With `O=C(CCCN1C(=O)c2ccccc2C1=O)Nc1nncs1`, the “hERG current change (%, negative = inhibition) at 1uM” value is 14.9%. Turning to `CCN(CC)CCNCC(=O)Nc1ccc(Cl)cc1C(=O)c1ccccc1.O=C(O)C(=O)O`, the “hERG current change (%, negative = inhibition) at 1uM” value is listed as -84.2%.

For the molecule `O=C(NCC1CCCO1)c1ccc2c(=O)n(Cc3ccco3)c(SCC(=O)N3CCCC3)nc2c1` (centres unmarked), the “hERG current change (%, negative = inhibition) at 1uM” value was -54%. Turning to `O=C(CNC(=O)c1nc[nH]c1C(=O)NCC(=O)OCc1ccccc1)OCc1ccccc1`, the “hERG current change (%, negative = inhibition) at 1uM” value was 10.3%. `O=C(CCc1ccc(S(=O)(=O)NCCc2ccccc2)cc1)NCc1ccco1`: the “hERG current change (%, negative = inhibition) at 1uM” value is on record as 6%.

In the case of `CCC(Sc1nc(N)c(NC(=O)c2ccc(OC)c(OC)c2)c(=O)[nH]1)C(=O)OC` (centres unmarked), the “hERG current change (%, negative = inhibition) at 1uM” value is recorded as -5.41%. Take `O=C(c1cc(F)ccc1F)C1CCCN(Cc2cccn2-c2ccccn2)C1` (centres unmarked): the “hERG current change (%, negative = inhibition) at 1uM” value was -83.1%. On to `Cc1ccc(CN2CCN(CCCn3cccn3)CC2CCO)cc1` (centres unmarked), for which the “hERG current change (%, negative = inhibition) at 1uM” value is listed as -23.7%.

As to `COc1ccc(S(=O)(=O)NC2CCCCC2)cc1C(=O)N1CCCCC1`, the “hERG current change (%, negative = inhibition) at 1uM” value turned out to be 0.2%. Regarding `N#Cc1cccc(NC(=O)c2ccc(S(=O)(=O)N3CCOCC3)cc2)c1`, the “hERG current change (%, negative = inhibition) at 1uM” value was 0.709%. Under `Cc1cc(NCCCN2CCOCC2)n2c(nc3ccccc32)c1C#N` stands -0.298%. Then `CC1CCC(C(C)C)C(OC(=O)Cn2c(-c3ccc(Br)cc3)[n+](C)c3ccccc32)C1.[Cl-]` (centres unmarked), with -60.7%; and `COc1ccc(-c2csc(N(CCCN(C)C)C(=O)c3ccc(C)cc3)n2)cc1.Cl`, with -17.2%; and `N#Cc1ccc(C(=O)Nc2cc(-c3ccccc3)nn2-c2ccccc2)cc1`, with 0.56%. Under `CC(CCc1ccccc1)NCC(O)COc1ccccc1` (centres unmarked) stands -6.95%. With `COc1ccccc1C(=O)Nc1c(C(=O)N(CCN(C)C)Cc2ccco2)oc2ccccc12`, the “hERG current change (%, negative = inhibition) at 1uM” value is recorded as -27.4%. Regarding `O=C(NC1CCCN(C2Cc3ccccc3C2)C1)c1ccc(F)cc1Cl` (centres unmarked), the “hERG current change (%, negative = inhibition) at 1uM” value is listed as -72.9%. As for `CN(CC1CCN(CCc2cccc(C(F)(F)F)c2)CC1)C(=O)c1ccccc1`, the “hERG current change (%, negative = inhibition) at 1uM” value is on record as -56.1%. Under `CCOc1ccc(NC(=O)COc2ccc3c(c2)OCO3)cc1` stands 7.57%. As to `CCOC(=O)c1c(-c2ccc(C)cc2C)csc1NC(=O)CSc1nnnn1C`, the “hERG current change (%, negative = inhibition) at 1uM” value stood at -3.8%. For the molecule `CC1CCN(CCCCOc2ccccc2F)CC1.O=C(O)C(=O)O`, the “hERG current change (%, negative = inhibition) at 1uM” value is listed as 7.61%. Under `COc1ccc(C2/C=C\CN(C(=O)c3ccc(C)cc3)[C@H](Cc3ccccc3)C(=O)N2Cc2ccc(F)cc2)cc1` (some centres unmarked) stands 11.8%; under `O=C(/C=C/c1ccc(Cl)cc1)NCc1ccncc1`, 9.09%; under `O=C(Nc1ccccc1)N1CCCc2ccccc21`, -28.2%. Take `O=C(c1cc(-c2ccccc2)on1)N1CCCc2ccccc21`: the “hERG current change (%, negative = inhibition) at 1uM” value was 8.2%.

For `COc1ccc(C(=O)N/C(=C\c2cccs2)C(=O)N2CCN(C)CC2)cc1OC`, the “hERG current change (%, negative = inhibition) at 1uM” value is -33.9%. As for `COc1ccc(C(=O)Nc2ccccc2C(=O)Nc2ccc(C(=O)O)cc2)cc1`, the “hERG current change (%, negative = inhibition) at 1uM” value was 15%. Then `CCOc1cc(C2C3=C(CC(C)(C)CC3=O)N(CCCOC)C3=C2C(=O)CC(C)(C)C3)ccc1O`, with 14%; and `O=C(Nc1ccc2c(c1)OCCO2)C1CCN(C(=O)c2ccc(Cl)cc2)CC1`, with 3.04%; and `Clc1ccc2nc(C3CCN(Cc4nnnn4C4CCCCC4)CC3)[nH]c2c1`, with -16.2%.

For the molecule `O=C(CCS(=O)(=O)Cc1ccccc1F)NCCc1ccc(Cl)cc1`, the “hERG current change (%, negative = inhibition) at 1uM” value is 5.86%.

In the case of `COc1ccc(N2CCN(C(=O)c3cc(=O)c4cc(Cl)ccc4o3)CC2)cc1`, the “hERG current change (%, negative = inhibition) at 1uM” value is reported as -81.5%. Under `CCN(C(=O)CSc1nc2cc(Cl)ccc2c(=O)n1Cc1ccco1)C1CCS(=O)(=O)C1` (centres unmarked) stands -70.2%; under `c1ccc2c(Nc3ccc4c(c3)OCCO4)c3c(nc2c1)CCCC3`, -83.5%. As to `COc1ccc(S(=O)(=O)N2CCCN(CC(=O)Nc3ccc4c(c3)OCO4)CC2)cc1`, the “hERG current change (%, negative = inhibition) at 1uM” value is -15.1%.

Regarding `O=C(/C=C/c1ccccc1)N1CCN(c2ccccn2)CC1`, the “hERG current change (%, negative = inhibition) at 1uM” value is -3.17%. Consider `c1ccc(-c2c(-c3ccccc3)n(Cc3ccco3)c3ncnc(NCCCn4ccnc4)c23)cc1`, for which the “hERG current change (%, negative = inhibition) at 1uM” value is on record as -9.73%. Under `C[C@H](NC(=O)N1CCn2c1nc1ccccc12)C(=O)NCCc1ccccc1` stands 17.4%.

As for `O=[N+]([O-])c1cccc2c(N3CCOCC3)ccnc12`, the “hERG current change (%, negative = inhibition) at 1uM” value is on record as 10%. For the molecule `O=C1CC2(CCN(C(=O)COc3ccc(F)cc3)CC2)Oc2ccccc21`, the “hERG current change (%, negative = inhibition) at 1uM” value came to -17%.

As for `O=C(NCc1cc([N+](=O)[O-])ccc1O)c1cccnc1Sc1ccc(Cl)cc1`, the “hERG current change (%, negative = inhibition) at 1uM” value is listed as 16.3%. Then `Cc1ccc(OCC(=O)Nc2cc(-c3nn4c(C)nnc4s3)ccc2C)cc1`, with -2.75%; and `Cc1ccccc1NC(=O)NCCc1ccc(Cl)cc1`, with 8.42%. `COc1ccc(-n2c(SCC(=O)NCC3CCCO3)nc3n[nH]c(C)c3c2=N)cc1` (centres unmarked): the “hERG current change (%, negative = inhibition) at 1uM” value is 7.29%.
